± gives the standard deviation of the averaged measurements. The full ranking holds about 33,000 sequences; the median of “E-score (dimensionless, -0.5 to 0.5)” is about -0.046, and the highest 2% start at about 0.36. This excerpt belongs to a sample that is enriched for the highest values.
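Further: protein at 200 nM in PBS on universal double-stranded arrays.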

The subject of this assay is T1, SpTbr T-box DNA-binding domain (GST fusion).
T1 sequence: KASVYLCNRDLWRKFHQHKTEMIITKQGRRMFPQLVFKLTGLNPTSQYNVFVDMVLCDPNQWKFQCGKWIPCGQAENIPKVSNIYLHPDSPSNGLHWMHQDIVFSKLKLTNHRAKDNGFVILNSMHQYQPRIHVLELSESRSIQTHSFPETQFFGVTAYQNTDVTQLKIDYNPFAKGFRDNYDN
Briefly: PBM E-score of 8-mer (E-score (dimensionless, -0.5 to 0.5)); Tbr is Tbrain of the sea star Patiria miniata (Pm) or the sea urchin Strongylocentrotus purpuratus (Sp); higher = stronger binding preference. The note with it: the construct has about 5 more residues each side. Here is the method: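 Universal protein-binding microarray (Agilent AMADID 016060, 60-bp probes with a 35-bp variable region) incubated with 200 nM GST-fused Strongylocentrotus purpuratus Tbr T-box DNA-binding domain (residues 362-554) in PBS pH 7.5. Scored for every ungapped 8-mer (given with its reverse complement) as E-score (range -0.5 to 0.5; >0.45 counts as bound) and Z-score of median probe intensity. Two replicate arrays (datasets 1 and 2).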
Take CCTCAGAC: the “PBM E-score of 8-mer” value was -0.204 ± 0.031. In the case of CTCTCACA it was 0.3477 ± 0.0025. Under GTCGAGCA stands 0.0707 ± 0.028. Under GCTAGAAC stands 0.0971 ± 0.024. Regarding ATTGGTCC, the “PBM E-score of 8-mer” value worked out at -0.197 ± 0.039. Consider CCTGCCTC, for which the “PBM E-score of 8-mer” value was 0.0708 ± 0.019. In the case of AGCCTATC it was -0.168 ± 0.1. On to ATAGCCGG, for which the “PBM E-score of 8-mer” value was -0.203 ± 0.015. Under CCGCGCGA stands 0.203 ± 0.03; under GGCTGTCA, 0.172 ± 0.051.

Regarding AGTGTGTC, the “PBM E-score of 8-mer” value is 0.234 ± 0.06.

Regarding GAAAGTGA, the “PBM E-score of 8-mer” value is 0.293 ± 0.039. In the case of CCAATTTC it was 0.0768 ± 0.033; in that of CCCACCAC, -0.00552 ± 0.018; in that of AACCTATG, -0.15 ± 0.014. Regarding ACCGCTGC, the “PBM E-score of 8-mer” value is 0.0922 ± 0.006.

As for AATCTGAG, the “PBM E-score of 8-mer” value is 0.0009 ± 0.0013. For AAGGTGTG, the “PBM E-score of 8-mer” value was 0.4816 ± 0.0018.

ATTTACCG: the “PBM E-score of 8-mer” value was -0.131 ± 0.054. GCATCCCA: the “PBM E-score of 8-mer” value came to -0.16 ± 0.063.

For CCCTATCA, the “PBM E-score of 8-mer” value is 0.0101 ± 0.042. Under AATTCACG stands 0.345 ± 0.01. For CACCTCTC, the “PBM E-score of 8-mer” value is 0.421 ± 0.022.

As for AGTGGGGG, the “PBM E-score of 8-mer” value was found to be -0.0909 ± 0.05. In the case of CGTGTGAA it was 0.4643 ± 0.0031.

As to TCAGGCAA, the “PBM E-score of 8-mer” value came out at -0.143 ± 0.02.

For the sequence GTTGCGAA, the “PBM E-score of 8-mer” value was 0.393 ± 0.0099. In the case of CTGTGAGA it was 0.292 ± 0.0058; in that of CTAATGCA, 0.038 ± 0.071; in that of CACACATA, 0.3998 ± 0.0028. With CCAACACC, the “PBM E-score of 8-mer” value is 0.4264 ± 0.0023. In the case of CCAACACA it was 0.299 ± 0.017; in that of CTGGTGTC, 0.312 ± 0.033; in that of CACCCCCC, 0.184 ± 0.003.

For AACTAGGC, the “PBM E-score of 8-mer” value is -0.0665 ± 0.022.

Consider ATAGGCTG, for which the “PBM E-score of 8-mer” value came out at 0.0188 ± 0.056. With GCAATCGC, the “PBM E-score of 8-mer” value was 0.212 ± 0.0066.

GAGTGACA: the “PBM E-score of 8-mer” value worked out at 0.343 ± 0.033. In the case of CCCAGAAA, the “PBM E-score of 8-mer” value stood at -0.216 ± 0.045.

As for TAGTGTAA, the “PBM E-score of 8-mer” value was determined as 0.216 ± 0.061.

On to ACACCTTA, for which the “PBM E-score of 8-mer” value amounted to 0.46892 ± 0.00038. In the case of AACCTCGC it was 0.152 ± 0.055. Under TACGACTA stands -0.13 ± 0.016; under TTGTGAAA, 0.361 ± 0.04. In the case of ACACACCG it was 0.224 ± 0.013; in that of CCTTTTAG, 0.0506 ± 0.044; in that of CCGTGAAA, 0.245 ± 0.022. Consider GAACTAAC, for which the “PBM E-score of 8-mer” value was determined as 0.135 ± 0.023. Under GCAACACA stands 0.267 ± 0.014.

As to CAGCAACC, the “PBM E-score of 8-mer” value amounted to -0.109 ± 0.025. As to AGGCAGAC, the “PBM E-score of 8-mer” value was -0.227 ± 0.0024. Regarding AACCTATA, the “PBM E-score of 8-mer” value stood at -0.123 ± 0.024. In the case of CTCACCTA it was 0.385 ± 0.014; in that of CCACCTCC, 0.324 ± 0.0077. As to AGGTGGTC, the “PBM E-score of 8-mer” value is -0.117 ± 0.11. Regarding CGAGCACA, the “PBM E-score of 8-mer” value is -0.0373 ± 0.063. On to AACTTCAG, for which the “PBM E-score of 8-mer” value stood at -0.23 ± 0.022. Under AAGGTGCC stands 0.364 ± 0.0073; under CGCGTGAC, 0.355 ± 0.02. Consider CCCACACC, for which the “PBM E-score of 8-mer” value worked out at 0.438 ± 0.033.

As for GCTCTGTA, the “PBM E-score of 8-mer” value turned out to be -0.199 ± 0.025. Regarding ACCCATTC, the “PBM E-score of 8-mer” value turned out to be -0.15 ± 0.062. As to AGTGTTAG, the “PBM E-score of 8-mer” value is 0.3895 ± 0.00056. Consider CGTGCCAA, for which the “PBM E-score of 8-mer” value is 0.306 ± 0.03. In the case of ATTGTCAC it was 0.399 ± 0.013. With TGCGTGAA, the “PBM E-score of 8-mer” value worked out at 0.3936 ± 0.0023. For GATTCGCA, the “PBM E-score of 8-mer” value worked out at 0.327 ± 0.014. On to AATAGCAA, for which the “PBM E-score of 8-mer” value came out at 0.151 ± 0.019. In the case of ACGTGAAC it was 0.126 ± 0.031; in that of AGCGCGAA, 0.405 ± 0.019; in that of GCCCAATA, -0.142 ± 0.1. Under TAGGGGCA stands -0.127 ± 0.04; under ATATGAAT, -0.00217 ± 0.023.

In the case of AGTTGCGG, the “PBM E-score of 8-mer” value turned out to be 0.126 ± 0.029.

Consider CCCCAAAA, for which the “PBM E-score of 8-mer” value was found to be -0.112 ± 0.042. In the case of GATTCACA it was 0.392 ± 0.0093; in that of ATTTCACC, 0.0204 ± 0.024; in that of CACACCAA, 0.38 ± 0.017. In the case of ACGGTTAT, the “PBM E-score of 8-mer” value came out at 0.0286 ± 0.041. Regarding AGCTTTCA, the “PBM E-score of 8-mer” value stood at -0.132 ± 0.045. Under GATCGTGA stands 0.173 ± 0.054; under ACGCAAGA, -0.0517 ± 0.024; under ACCCTCGG, -0.124 ± 0.045. With AACACCTG, the “PBM E-score of 8-mer” value was determined as 0.463 ± 0.0057. As to ATGCTCCG, the “PBM E-score of 8-mer” value is -0.0668 ± 0.061.

Consider GTGCGATA, for which the “PBM E-score of 8-mer” value turned out to be 0.427 ± 0.0042. As for AACTGTGA, the “PBM E-score of 8-mer” value came out at 0.376 ± 0.011. In the case of CAAGTGTC it was 0.351 ± 0.012. With CCCGCCTA, the “PBM E-score of 8-mer” value was -0.0474 ± 0.13.

Consider ACTCTTTC, for which the “PBM E-score of 8-mer” value stood at 0.0551 ± 0.015. Take GGGCGTGA: the “PBM E-score of 8-mer” value is 0.44 ± 0.015.

Turning to CACCTCAA, the “PBM E-score of 8-mer” value was found to be 0.375 ± 0.024. With ATCGTCAT, the “PBM E-score of 8-mer” value is -0.00478 ± 0.05. In the case of CGGCGATA it was 0.094 ± 0.028. In the case of ACCAGACT it was -0.1941 ± 0.0019; in that of CAGTGCAG, -0.179 ± 0.024; in that of ACTCGCAT, -0.00696 ± 0.059. Under GCCACCCA stands 0.0264 ± 0.086; under ATATGTGA, 0.242 ± 0.055; under AAGCGCGC, 0.0762 ± 0.0076. Take AAAGTGGC: the “PBM E-score of 8-mer” value is 0.205 ± 0.025.
